Bioassay records as filed in PubChem BioAssay.
Cruzain noTriton: inhibitors of Trypanosoma cruzi cruzain without detergent. hit rate 2.3% among 200,000. Potency, µM, for inactives: max response, negative = inhibition, usual class: inhibitors. P25779. purified cruzain, Z-FR-AMC fluorescence, no detergent. AID 1476;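 further: plate controls were enzyme without inhibitor for no effect and buffer without enzyme for full effect; nearly all actives have a fitted effect of over 40% in size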
Target sequence (P25779 123-467 limits assumed): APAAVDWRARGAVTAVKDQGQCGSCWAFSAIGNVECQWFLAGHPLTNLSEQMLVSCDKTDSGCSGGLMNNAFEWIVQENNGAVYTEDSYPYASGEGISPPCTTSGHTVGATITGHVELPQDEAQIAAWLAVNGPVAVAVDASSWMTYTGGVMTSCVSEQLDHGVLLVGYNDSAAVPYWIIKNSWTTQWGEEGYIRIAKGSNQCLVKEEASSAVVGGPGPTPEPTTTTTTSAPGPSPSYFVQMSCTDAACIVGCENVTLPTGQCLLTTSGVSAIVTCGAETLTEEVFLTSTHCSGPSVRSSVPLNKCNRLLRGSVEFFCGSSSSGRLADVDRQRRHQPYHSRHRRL
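Detergent-free condition (0.00005% Triton X-100) in acetate buffer pH 5.5 with DTT. 1.5 nM enzyme and compound were pre-mixed 15 min, then 2 uM Z-FR-AMC substrate added; reaction progress from fluorescence change between first and third reads (60 s).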
Cruzain inh Det: blocks cruzain activity in presence of Triton detergent; P25779; Potency, µM, inactives show max response, negative = inhibition, usual class: inhibitors; purified cruzain, Z-FR-AMC fluorescence, 0.01% Triton; hit rate 0.43% among 200,000;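 further: plate controls were neutral wells for no effect and buffer without enzyme for full effect; nearly all actives have a fitted effect of over 40% in size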
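In this qHTS format, compounds are incubated with 1.5 nM cruzain for 15 min at room temperature before 2 uM Z-FR-AMC is added. Release of AMC is followed at 360/450 nm, and progress is taken as the 60 s fluorescence difference.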
The depositor's hits bear a star. The list is not random: actives were taken first. Their share in the collection is about 2.5%. The call rests on the fitted dose curve; in most records, active means well fitted curve in the direction sought with a large enough effect; inconclusive means small, poorly fitted or top-dose-only effect, or another doubt; inactive means no such curve, though single readings can be large; an effect the other way counts as inactive or inconclusive. Potency means the concentration at half of the fitted maximal effect.

CC(C)(C)C(=O)CSc1nc2c(c(-c3cccs3)c1C#N)CCC2 was read as Cruzain noTriton 25µM* and Cruzain inh Det -4%.
CCOC(=O)c1cnc(NCc2ccccc2OC)c2ccccc12 was read as Cruzain noTriton -7% and Cruzain inh Det -12%.
`Nc1ccc(C(=O)C[C@H](N)C(=O)O)cc1O` gave Cruzain noTriton 1% and Cruzain inh Det 0%.
For CCC1CCCCN1C(=O)CSc1nc(-c2ccc(OC)cc2)cc(C(F)(F)F)n1 (stereo unspecified) the results were Cruzain noTriton 21% and Cruzain inh Det -12%.
`COc1ccc(C)cc1Nc1nc(-c2c[nH]c3ccccc23)cs1` gave Cruzain noTriton 16µM* and Cruzain inh Det -3%.
`Cc1ccc(NCc2cc3cc4c(cc3n(CC(=O)Nc3ccc(C)cc3)c2=O)OCCO4)cc1` gave Cruzain noTriton inconclusive and Cruzain inh Det -7%.
Screening CCNc1oc(-c2cccc3ccccc23)nc1C#N returned Cruzain noTriton 11% and Cruzain inh Det 3%.
CCc1ccccc1NC(=O)C1=CC(c2ccc3c(c2)OCO3)=NS(=O)(=O)N1C was read as Cruzain noTriton 3% and Cruzain inh Det -3%.
For CCOC(=O)C1=NN(c2ccc(OC)cc2)C(c2ccccc2)CC1=O (stereo unspecified) the results were Cruzain noTriton -9% and Cruzain inh Det -11%.
For COc1ccccc1CC(=O)Nc1cc2oc3ccccc3c2cc1OC the results were Cruzain noTriton -24% and Cruzain inh Det 3%.
CCc1ccc(N2C(=O)CS(=O)(=O)C23C(=O)N(Cc2ccccc2F)c2ccccc23)cc1 (stereo unspecified) was read as Cruzain noTriton 3.2µM* and Cruzain inh Det -5%.
For CC(=O)c1c(C)[nH]c(C(=O)CSc2nnc(-c3ccccc3)n2Cc2ccc3c(c2)OCO3)c1C the results were Cruzain noTriton 12% and Cruzain inh Det 3%.
Screening COc1ccc(S(=O)(=O)N=C2C=C(C)C(=O)C(C)=C2)cc1 returned Cruzain noTriton 13µM* and Cruzain inh Det -3%.
For Cc1oc2ccc(O)c(CN3CCCC3)c2c1C(=O)Nc1cccc(Cl)c1C the results were Cruzain noTriton -4% and Cruzain inh Det -2%.
Screening COc1ccc(Oc2ncc3nc(-c4cccs4)c(=O)n(Cc4cccc(OC)c4)c3n2)cc1 returned Cruzain noTriton 13µM* and Cruzain inh Det 2%.
For COc1ccc([N+](=O)[O-])cc1NC(=O)CSc1nncn1-c1ccccc1 the results were Cruzain noTriton -12% and Cruzain inh Det -5%.
`CCc1ccc(S(=O)(=O)c2nnn3c2nc(NC2CCCCCC2)c2sccc23)cc1` gave Cruzain noTriton -7% and Cruzain inh Det 0%.
For CC(C)Oc1cccc(-n2c(CCc3c[nH]c4ccc(Br)cc34)nc3ccccc3c2=O)c1 the results were Cruzain noTriton 32µM* and Cruzain inh Det 5%.
Screening CCOc1ccc(NC(=O)c2c(Nc3ccccc3C)sc(C(=O)c3ccc(Cl)cc3)c2N)cc1 returned Cruzain noTriton -27% and Cruzain inh Det -7%.
Screening O=C(N/N=C/c1cn(-c2ccccc2)nc1-c1cc2ccccc2o1)c1ccccc1Br returned Cruzain noTriton 7.9µM* and Cruzain inh Det -4%.
Screening CCOC(=O)CSc1nc2cc3c(cc2c(=O)n1CCCC(=O)NCc1ccc2c(c1)OCO2)OCO3 returned Cruzain noTriton 11% and Cruzain inh Det 0%.
Cc1cc(C=O)c(C)n1-c1ccc(Oc2ccc([N+](=O)[O-])cn2)cc1 was read as Cruzain noTriton -10% and Cruzain inh Det -4%.
For O=C(NC(=S)Nc1ccc(N2CCCCC2)c(Cl)c1)c1ccc2c(c1)OCCO2 the results were Cruzain noTriton 25µM* and Cruzain inh Det -1%.
Cc1ccc(C)n1N1C(=O)/C(=C\c2ccc(Cl)cc2)SC1=S was read as Cruzain noTriton inconclusive and Cruzain inh Det -6%.
For CCOC(=O)c1cc(-c2ccccc2)n(-c2cccc(C(=O)Nc3ccc(F)c(F)c3)c2)c1C the results were Cruzain noTriton 20µM* and Cruzain inh Det 1%.
For CCc1ccc(S(=O)(=O)N(C(=O)Oc2ccccc2)c2ccc3oc(C)c(C(=O)OC)c3c2)cc1 the results were Cruzain noTriton inconclusive and Cruzain inh Det -2%.
Screening O=C(O)CSc1nnnn1-c1ccc2c(c1)OCCO2 returned Cruzain noTriton -5% and Cruzain inh Det -8%.
`CCOC(=O)c1ccc(Nc2c(-c3ccc(N(C)C)cc3)nc3nc[nH]n23)cc1` gave Cruzain noTriton -4% and Cruzain inh Det 1%.
Screening CN[C@@H](c1ccncc1)[C@@H](NC)c1ccncc1 returned Cruzain noTriton 12% and Cruzain inh Det 1%.
`O=C(Cc1ccc(Cl)cc1)NCC(c1cccs1)S(=O)(=O)c1ccc(F)cc1` (stereo unspecified) gave Cruzain noTriton 3% and Cruzain inh Det -5%.
Screening COc1ccc(-c2nc(SCC(=O)NC(C)CCc3ccccc3)n[nH]2)cc1 (stereo unspecified) returned Cruzain noTriton -8% and Cruzain inh Det -3%.
For CCCCSc1nc2c(cnn2-c2ccc(C)c(C)c2)c(=O)[nH]1 the results were Cruzain noTriton 20µM* and Cruzain inh Det 2%.
CCOc1ccc(/C=C/c2nc(C#N)c(NCCc3ccccc3)o2)cc1 was read as Cruzain noTriton -12% and Cruzain inh Det -12%.
S=c1[nH]cc(-c2ccccc2)n1-c1cccc(Cl)c1 was read as Cruzain noTriton -12% and Cruzain inh Det -3%.
CS(=O)(=O)N1CCN(c2ccccc2NC(=O)c2cccc3ccccc23)CC1 was read as Cruzain noTriton 6% and Cruzain inh Det -2%.
Screening CN(C)c1ccc(NC(=S)NC(=O)/C=C/c2ccc(Cl)cc2)cc1 returned Cruzain noTriton 5µM* and Cruzain inh Det 5%.
For CCOc1ccc(OCC)c(NS(=O)(=O)c2ccc3c(c2)CCCN3C(C)=O)c1 the results were Cruzain noTriton inconclusive and Cruzain inh Det -4%.
`CCc1c(CN2CCN(c3cccc(C)c3C)CC2)csc1C` gave Cruzain noTriton -13% and Cruzain inh Det 0%.
For Cc1ccc(SCc2cc(=O)[nH]c(/N=C(\N)Nc3cccc4ccccc34)n2)cc1 the results were Cruzain noTriton 32µM* and Cruzain inh Det 0%.
`CC(=O)c1ccc(NS(=O)(=O)c2cc(-c3cc(C)no3)ccc2C)cc1` gave Cruzain noTriton -3% and Cruzain inh Det -1%.
Screening Cc1cccc2cc(C#N)c(SCC(=O)NCc3cccs3)nc12 returned Cruzain noTriton 6.3µM* and Cruzain inh Det -2%.
Cn1c(C(=O)NCc2ccccc2Cl)cc2sc(Cl)cc21 was read as Cruzain noTriton -20% and Cruzain inh Det -6%.
Screening Cc1nn(-c2ccc([N+](=O)[O-])cc2)c2c1C(c1cccc(Br)c1)N1C(=N2)C(=O)Nc2ccccc21 (stereo unspecified) returned Cruzain noTriton 4µM* and Cruzain inh Det -3%.
Screening Cc1cc(C(=O)COc2ccc(C#N)cc2)c(C)n1-c1ccc2c(c1)OCO2 returned Cruzain noTriton 25µM* and Cruzain inh Det -2%.
Screening C=CCCC(=O)Nc1nc(C)c(-c2csc(Nc3ccccc3OC)n2)s1 returned Cruzain noTriton inconclusive and Cruzain inh Det -9%.
Cc1ccc(N2C(=O)[C@@H]3[C@H](C2=O)C2CCCN2[C@@H]3C(=O)c2ccccc2)cc1 (stereo partly specified) was read as Cruzain noTriton inconclusive and Cruzain inh Det -4%.
`Cc1nn(C(=O)c2ccco2)c(C)c1CN1C(=O)c2ccccc2C1=O` gave Cruzain noTriton -3% and Cruzain inh Det 2%.
